From PubChem
Dicer inh: human Dicer pre-microRNA cleavage inhibition | Q9UPY3 | cat-ELCCA pre-miR-21 Dicer processing, chemiluminescence; hits give high values | z-score at 25 µM | 47,000 compounds, 6% hits; in the data active = z-score above about 3, passing the limit was not always enough;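 note: higher signal means more uncleaved substrate so more Dicer inhibition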
Of the large screens only hits and unclear results are named; the others gave an inactive call. The full list was thinned out, with hits kept by preference.

N#C/C(=C\c1ccc(-c2cc(C(F)(F)F)cc(C(F)(F)F)c2)o1)C(=O)NCCc1c[nH]c2ccccc12	none
Nc1ccc2oc(-c3cccc4ccccc34)nc2c1	Dicer inh 5.2
Cc1cc2n(n1)C(c1sccc1C)Nc1c(C)cccc1-2 (stereo not drawn)	none
COC(=O)c1sc(SC)c(C(C)=O)c1C	none
C=CCN1C(=O)C(O)(CC(=O)c2ccc(C)cc2C)c2ccccc21 (stereo not drawn)	none
CNC(=S)N/N=C/c1ccccc1Cl	none
CSc1ccc(CN2CCN(S(=O)(=O)c3ccc(C)cc3)CC2)cc1	none
COc1ccc(/C=C/c2ccc(OC)cc2)cc1	Dicer inh 3.1
O=C(O)c1ccccc1SCCS(=O)(=O)c1ccc(Cl)cc1Cl	none
CCN(CCC#N)c1ccc(N=Nc2c(O)ccc3ccccc23)cc1	Dicer inh 6.13
O=C(NOC(=O)c1c(F)cccc1Cl)c1ccc(Cl)c(Cl)c1	none
O=C(Nc1ccc(Sc2ccccc2)nc1Sc1ccccc1)c1cccs1	none
CCOc1ccc(Br)cc1C1NC(=O)c2c(sc3c2CCN(C)C3)N1 (stereo not drawn)	none
Cc1cc(-c2nn(C)c(=O)c3ccccc23)cc(C)c1OCC(=O)NN	none
CCCCSC1=C(C#N)C(=O)NC(CC(C)C)S1 (stereo not drawn)	none
CC(Oc1ccc(Cl)cc1Cl)C(=O)NNC(=S)Nc1ccccc1 (stereo not drawn)	none
CC[C@H](NC(=O)c1c(C)c(-c2ccccc2)nc2ccccc12)c1ccccc1	none
CCc1cc(-c2n[nH]c(C)c2-c2nc3ccccc3s2)c(O)cc1O	none
O=C1c2ccccc2-c2ccc(C(=O)N3CCOCC3)cc21	Dicer inh 4.1
COc1ccc(C2CC(=O)CC(c3ccc(OC)cc3)S2)cc1 (stereo not drawn)	none
N#C/C(=C1C=C/C(=N\O)C(Br)=C/1)c1ccccc1	none
CNC(=O)c1ccccc1Sc1cccc2cccc(C(=O)NC)c12	none
NS(=O)(=O)c1cc(C2(O)NC(=O)c3ccccc32)ccc1Cl (stereo not drawn)	none
CCCCSc1nnc2c(n1)OC(C)=Nc1ccc(Br)cc1-2	none
COc1cc(OC)c(OC)cc1/C=N/NC(=S)NC1CC(C)CC(C)(C)C1 (stereo not drawn)	none
Cc1ccc2oc(-c3ccc(F)cc3)c(O)c(=O)c2c1	none
O=C1Nc2ccc(I)cc2/C1=C/c1cc(Br)c(O)c(Br)c1	Dicer inh 4.5
Cc1ccc2nc(Nc3nc(C)cc(=O)[nH]3)nc(C)c2c1	none
COC(=O)/C(C#N)=C/c1ccc(Cl)cc1	none
COc1ccc(/C=C/C(=O)Nc2ccccc2C(=O)O)cc1OC	none
CCc1sc(C(C)(C)C)cc1NC(=O)c1ccccc1	none
c1ccc2c(c1)CCOC2CNCC1COc2ccccc2O1 (stereo not drawn)	none
O=c1[nH]nc(Sc2ccc(C(F)(F)F)cn2)n1-c1ccccc1C(F)(F)F	none
Cc1cccc(Nc2n[nH]c(=S)s2)c1	none
O=C(c1cccc(C(F)(F)F)c1)N1CCN(c2cccc3[nH]ccc23)CC1	none
COc1ccccc1-n1c(SCC(N)=O)nc2c(c1=O)C1(CCCCC1)Cc1ccccc1-2	Dicer inh 3.2
COc1ccc(N2C(=O)CC(Sc3ncn[nH]3)C2=O)c(OC)c1 (stereo not drawn)	none
COc1ccccc1Oc1c(NS(=O)(=O)c2ccc(C(C)(C)C)cc2)nc(-c2ncccn2)nc1OCCO	Dicer inh 18
COCCN1CC(C(=O)O)CC1=O (stereo not drawn)	none
CCOC(=O)NC(=S)Nc1ccc(C(C)(C)C)cc1	Dicer inh 5.1
CCOC(=O)c1cnc2cc(C)ccn2c1=O	none
C#CC1(NS(=O)(=O)c2ccc(SC(C)(C)C)c([N+](=O)[O-])c2)CCCCC1	none
CC1(C)S[C@H](CNC(=O)Cc2ccccc2)N[C@H]1C(=O)O	Dicer inh 3.98
O=c1oc2c(-c3cccc(Cl)c3)cc(O)cc2s1	Dicer inh 6.2
O=C(Nc1ccc(OCc2ccccc2)cc1)Nc1sccc1-c1nc2ccccc2s1	none
COc1ccc(Nc2nc(Cl)nc(Nc3ccc(OC)cc3)n2)cc1	none
O=C(Nc1nnc(-c2ccc(F)cc2)s1)c1ccc(F)cc1	none
CCN(CC)CCn1c(NCc2cccc(Br)c2)nc2ccccc21	Dicer inh 3.9
CCCCN1C(=O)C2(/C(=C(/O)c3ccc(Cl)cc3)C(=O)C(=O)N2CCCOC)c2ccccc21 (stereo not drawn)	none
OC(CN1CCOCC1)Cn1c2ccc(Br)cc2c2cc(Br)cc(Br)c21 (stereo not drawn)	none
Clc1ccc(C2C=C(c3ccccc3)Nc3ncnn32)cc1 (stereo not drawn)	none
C=CCN1C(=O)C(O)(CC(=O)c2cc(C)ccc2C)c2ccccc21 (stereo not drawn)	Dicer inh 9.4
Oc1c(Cl)cc(Cl)c2cccnc12	Dicer inh 3.1
COc1ccc2[nH]c(=O)c(-c3ccccc3)c(O)c2c1	none
COc1cccc2c1[C@@H]1CN(CCCCn3c(=O)[nH]c4c(sc5ncc(-c6ccccc6)nc54)c3=O)C[C@@H]1CO2	none
COc1ccc(-c2noc(-c3cc(C)cc(C)c3)n2)cc1	none
O=C1C2C3c4ccccc4C(c4ccccc43)C2C(=O)N1c1ccc(Cl)c(Cl)c1 (stereo not drawn)	none
COc1ccccc1C1Nc2c(C)cc(C)cc2-c2cc(C)nn21 (stereo not drawn)	none
